Screens (PubChem BioAssay)
G9a inh: blocks human histone lysine methyltransferase G9a. Q96KQ7. G9a H3K9 monomethylation, AlphaScreen, 2 h. Potency, µM (titrated, usually from 102 µM), without a hit: at the highest dose activity, negative = inhibition, most hits filed as inhibitors. 8.8% of 350,000 active; note: % is set by controls: 0 for no effect and ±100 for the full control effect; nearly all actives have a fitted effect of over 75% in size
Target sequence (Q96KQ7 913-1193 limits assumed): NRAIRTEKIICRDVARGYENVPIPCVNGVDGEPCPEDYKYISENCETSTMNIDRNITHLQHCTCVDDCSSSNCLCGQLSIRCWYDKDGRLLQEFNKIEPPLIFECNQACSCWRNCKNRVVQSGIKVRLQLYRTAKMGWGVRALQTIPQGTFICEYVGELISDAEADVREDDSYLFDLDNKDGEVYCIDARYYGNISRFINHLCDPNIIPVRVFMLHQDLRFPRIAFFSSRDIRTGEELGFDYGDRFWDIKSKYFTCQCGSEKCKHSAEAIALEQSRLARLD
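G9a (20 nM) preincubated 15 min RT with compounds, then 500 nM biotinylated H3K9 peptide and 20 uM SAM added; 2 h RT reaction. Monomethyl-H3K9 product detected by AlphaScreen with anti-H3K9me1 antibody, streptavidin donor and anti-rabbit IgG acceptor beads.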
GLS inh: blocks human kidney-isoform glutaminase activity; O94925; GLS enzymatic activity, qHTS titration; Potency, µM (doses to about 45.5 µM), inactives show at the top dose activity change, negative = inhibition, usual class: inhibitors; 0.21% of 410,000 active; AID 624170; note: % is set by controls: 0 for no effect and ±100 for the full control effect
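Read-out is an Amplex red fluorescence increase coupled through glutamate oxidase and HRP, measured before and after 30 min room-temperature incubation. hKGA is in 45 mM KH2PO4 (pH 8.2) with 0.02% Tween-20; glutamine added as 1mM solution.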
JMJD2A Tudor inh: blocks the human JMJD2A Tudor domain | AlphaScreen JMJD2A-Tudor / H3K4me3 peptide binding | O75164 | 4.4% of 390,000 active | Potency, µM (top dose mostly 114 µM), for inactives: at the top dose activity change, negative = inhibition, hits mostly inhibitors; note: % is set by controls: 0 for no effect and ±100 for the full control effect; nearly all actives have a fitted effect of over 50% in size
BAZ2B block: inhibitors of human BAZ2B bromodomain. Q9UIF8. AlphaScreen BAZ2B-H3K14Ac peptide displacement. Potency, µM (highest dose often 114 µM), without a hit: at the top dose activity change, negative = inhibition, most hits filed as inhibitors. 4.4% of 360,000 active; note: % is set by controls: 0 for no effect and ±100 for the full control effect; nearly all actives have a fitted effect of over 60% in size
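Protein-peptide AlphaScreen: BAZ2B 50 nM, b-H3K14Ac 50 nM, 1x PBS pH 7.4 + 0.01% Tween-20. Preincubation 30 min RT; cpd 30 min RT (top 110 uM); beads 20 min RT, light-protected.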
HP1b binding inh: blocks HP1-beta chromodomain binding to methylated histone tails; P83916; AlphaScreen HP1-beta / biotin-H3K9me3 peptide binding; Potency, µM (highest dose often 114 µM), for inactives: top-dose activity change, negative = inhibition, actives largely listed as inhibitors; 0.56% of 390,000 active; AID 540317; note: nearly all actives have a fitted effect of over 70% in size
Target sequence (P83916 whole entry, looked up): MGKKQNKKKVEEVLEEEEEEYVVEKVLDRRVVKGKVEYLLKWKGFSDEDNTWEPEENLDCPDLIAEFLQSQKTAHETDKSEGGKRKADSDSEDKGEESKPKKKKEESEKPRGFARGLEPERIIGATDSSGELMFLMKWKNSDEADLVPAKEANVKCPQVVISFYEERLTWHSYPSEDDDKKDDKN
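HP1-beta protein (50 nM final) preincubated 30 min at room temperature with biotinylated H3(1-18)K9me3 peptide (50 nM) in PBS pH 7.4, 0.01% Tween-20, then compound added for 30 min. AlphaScreen streptavidin donor/nickel chelate acceptor beads (10 ug/mL final), 30 min dark, luminescence read.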
Numbers without * were called inactive; ? = inconclusive; . = no result shown; [ ] = dose if it differs, or a comment. Sampled rows, rich in hits. Any-hit rate of the full collection: about 10%. Calls come from the whole dose curve; as a rule, active = well fitted curve in the direction sought with a large enough effect; inconclusive = small, poorly fitted or top-dose-only effect, or another doubt; inactive = no such curve, though single readings can be large; an effect the other way counts as inactive or inconclusive. Potency is the fitted concentration of half-maximal effect.

SMILES	G9a inh	GLS inh	JMJD2A Tudor inh	BAZ2B block	HP1b binding inh
CN(C)c1ccc(NC(=O)CSc2nnc(-c3cccs3)n2Cc2ccco2)cc1	10µM*	34.2%	39.8µM*	44.7µM*	?
O=[N+]([O-])c1ccccc1OCCCn1cnc2ccccc21	-143.4%[59 µM]	2.2%	0.794µM*	22.4µM*	?
COC(=O)c1ccc(OCCOc2ccccc2)cc1	12.3%[12.7 µM]	5.3%	16.8%	4.7%	46.3%
Cc1ccc2ccc3ccc(C)nc3c2n1	.	2.4%	-24.1%	11.5%	28.8%
Fc1ccc(NCc2nnc3n2CCCCC3)cc1	1.1%	19.1%	-9.7%	-0.4%	38.7%
CS(=O)(=O)/C(C#N)=C/c1cccn1S(=O)(=O)c1cccc2ccccc12	.	4.9%	.	.	.
CCN1C(=O)c2cccc3cccc1c23	-23.3%[12.7 µM]	-5.8%	31.6µM*	36.0%	8.9%
O=C(NC1CCCCC1)N1CCN(Cc2nc3ccccc3c(=O)[nH]2)CC1	.	-12.0%	10µM*	.	25.4%
COc1ccc(S(=O)(=O)/N=C2\C=C(Nc3ccc(O)cc3)C(=O)c3ccccc32)cc1	8.91µM*	8.91µM*	5.62µM*	8.91µM*	10µM*
CCOC(=O)C1=C(N)Oc2cc(C)n(C)c(=O)c2C1c1ccncc1 (stereo not given)	50.1µM*	14.7%	7.9%[57.1 µM]	-2.7%	19.8%
CCOC(=O)c1c(/N=C/N(C)C)sc2c1CCC2	-18.0%[59 µM]	23.9%	-33.6%	?	-12.6%
O=C(CSc1nc2ccccc2c(=O)[nH]1)Nc1ccccc1O	6.6%	19.3%	-5.6%	-5.7%	6.4%
CC(C)c1ccc(CCNC(=O)c2ccc([N+](=O)[O-])cc2)cc1	8.3%[59 µM]	-1.9%	-19.4%	-7.1%	35.7%
O=C(N/N=C/c1ccccn1)c1cc(C2CC2)[nH]n1	?	-0.2%	56.2µM*	11.2µM*	47.5%
COc1ccc(/C=N/NC(=O)CNC(=O)c2cccs2)cc1	19.2%[59 µM]	4.9%	-8.0%	6.1%	27.3%
COc1ccc(-c2noc(CCC(=O)N3CCN(c4ccccc4F)CC3)n2)cc1	.	-1.2%	-23.0%	.	32.2%
O=C1COc2ccc(C(=O)COC(=O)c3ccccc3[N+](=O)[O-])cc2N1	?	-4.0%	-23.4%	-3.8%	6.0%
Cc1cc(OCC(=O)NCCc2ccc(S(N)(=O)=O)cc2)c2c(C)c(C)c(=O)oc2c1	-4.6%	9.6%	3.4%	-4.4%	38.2%
Cc1cccc(NC(=S)NC(=O)/C=C/c2ccco2)c1	25.1µM*	0.0%	?	44.7µM*	?
CCc1nnc(NS(=O)(=O)c2ccc(NC(=S)NC(=O)c3ccccc3)cc2)s1	?	0.7%	?	?	-6.2%
Cc1c(C(=O)OC(C)C(=O)N(C)Cc2ccccc2)oc2ccccc12 (stereo not given)	.	-11.8%	-3.3%	.	55.8%
COc1cc2c(cc1OC)C(SC)=NC(C)(C)C2	-10.5%[59 µM]	-16.8%	3.9%	2.4%	35.0%
Cc1cccc(C)c1NC(=O)c1nc(S(=O)(=O)Cc2ccccc2)ncc1Cl	?	1.0%	-5.5%	-2.8%	21.0%[57 µM]
Nc1nonc1-c1nc2ccccc2n1CC(=O)N/N=C/c1ccc(-c2cccc(C(=O)O)c2)o1	7.94µM*	-12.5%	39.8µM*	20µM*	50.1µM*
Cc1ccc(/C=C2\SC(N3CCN(C(c4ccccc4)c4ccccc4)CC3)=NC2=O)o1	4.47µM*	-37.3%	?	?	-19.7%
O=[N+]([O-])c1cc([N+](=O)[O-])c(Oc2cncc(Cl)c2)cc1NC1CCCCCCC1	?	7.8%	?	?	?
NC1(C(=O)O)C[C@@H](C(=O)O)[C@H](C(=O)O)C1	21.5%[59 µM]	.	.	.	.
C#CCOCCOCCOCCNc1nc(N2CCN(C(=O)CCCCCCCCCCNC(=O)Cn3cc(C[C@@H](C)O)nn3)CC2)nc(N2CCN(C(=O)CCCCCCCCCCNC(=O)Cn3cc(C[C@@H](C)O)nn3)CC2)n1	1.7%[2.33 µM]	0.5%	-14.3%	-20.2%	36.1%
O=C(O)CSc1c2c(nc3cc(C(=O)N4CCOCC4)ccc13)CCCC2	33.8%[0.501 µM]	2.7%	39.8µM*	70.8µM*	14.8%
CC1CCCC(O)(C(C(=O)O)c2ccccc2)C1 (stereo not given)	.	-9.1%	2.8%	.	29.2%[57 µM]
